The source made the active and inactive calls. Rule for the calls: active = hit-call score of the fitted dose curve at least 0.9, where 1 is the maximum; inactive = score below 0.9.

This is an account of results in PubChem BioAssay (EPA / NIEHS).

What all share (conditions): mRNA level, 48 h; actives raise or lower the signal
Read-out in test [1]: CFLAR gene, CFLAR (gene 8837)
Description: LTEA_HepaRG_CFLAR: Life Technologies and Expression Analysis (LTEA) Assay for CFLAR gene using HepaRG (AID 2283455). In a few lines:
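HepaRG cells were plated for 48 h, switched to serum-free induction medium, then exposed in duplicate for 48 h to 8 concentrations (top 100 uM, half-log steps, 0.5% DMSO). CFLAR mRNA was measured by qRT-PCR, normalized to ACTB, GAPDH and POLR2A.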

Read-out in test [2]: Forkhead box O1 (FOXO1), FOXO1 (gene 2308)
Description: LTEA_HepaRG_FOXO1: Life Technologies and Expression Analysis (LTEA) Assay for Forkhead box O1 (FOXO1) using HepaRG (AID 2283456). The procedure, abridged:
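Differentiated human HepaRG cells in serum-free induction medium were exposed in duplicate for 48 h to eight half-log concentrations (top 100 uM, 0.5% DMSO). FOXO1 mRNA was measured by TaqMan qRT-PCR, normalised to ACTB, GAPDH and POLR2A, and fitted bidirectionally against DMSO.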

Read-out in test [3]: growth arrest and DNA damage 45 (GADD45A), GADD45A (gene 1647)
As to the kind of experiment: LTEA_HepaRG_GADD45A: Life Technologies and Expression Analysis (LTEA) Assay for growth arrest and DNA damage 45 (GADD45A) using HepaRG (AID 2283458). In a few lines:
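Differentiated HepaRG cells exposed 48 h in serum-free induction medium to 8 concentrations, top 100 uM in half-log steps, 0.5% DMSO. GADD45A mRNA quantified by qRT-PCR, normalized to ACTB, GAPDH and POLR2A; bidirectional fit versus DMSO.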

Read-out in test [4]: ABC Transporter (ABCB1), ABCB1 (gene 5243)
As to the kind of experiment: LTEA_HepaRG_ABCB1: Life Technologies and Expression Analysis (LTEA) Assay for ABC Transporter (ABCB1) using HepaRG (AID 2283460). The procedure, abridged:
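Differentiated human HepaRG cells, plated 48 h then switched to serum-free induction medium, were exposed in duplicate to eight half-log concentrations up to 100 uM in 0.5% DMSO for 48 h. ABCB1 mRNA was measured by TaqMan qRT-PCR, normalized to ACTB/GAPDH/POLR2A.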

Read-out in test [5]: growth arrest and DNA damage 45 (GADD45B), GADD45B (gene 4616)
As to the kind of experiment: LTEA_HepaRG_GADD45B: Life Technologies and Expression Analysis (LTEA) Assay for growth arrest and DNA damage 45 (GADD45B) using HepaRG (AID 2283461). In a few lines: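 Human HepaRG monolayers receive chemicals for 48 h at eight half-log concentrations, highest 100 uM, in 0.5% DMSO. Expression is measured by TaqMan qRT-PCR and normalized to ACTB, GAPDH and POLR2A.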

Read-out in test [6]: ABC Transporter (ABCB11), ABCB11 (gene 8647)
Description: LTEA_HepaRG_ABCB11: Life Technologies and Expression Analysis (LTEA) Assay for ABC Transporter (ABCB11) using HepaRG (AID 2283463). The procedure, abridged: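 Differentiated human HepaRG cells were exposed for 48 h in serum-free induction medium to eight half-log concentrations up to 100 uM in 0.5% DMSO. ABCB11 mRNA was quantified by qRT-PCR, normalized to ACTB, GAPDH and POLR2A, and fitted bidirectionally versus DMSO.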

Read-out in test [7]: ABC Transporter (ABCC2), ABCC2 (gene 1244)
As to the kind of experiment: LTEA_HepaRG_ABCC2: Life Technologies and Expression Analysis (LTEA) Assay for ABC Transporter (ABCC2) using HepaRG (AID 2283464). In a few lines:
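After plating and 48 h culture, HepaRG medium is replaced with serum-free induction medium and chemicals are added (8 concentrations, max 100 uM, 0.5% DMSO) for 48 h. Total RNA then undergoes qRT-PCR for ABCC2 with housekeeping normalization.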

Read-out in test [8]: Broad substrate specificity ATP-binding cassette transporter ABCG2 (Homo sapiens) (UniProt Q9UNQ0)
Description: LTEA_HepaRG_ABCG2: Life Technologies and Expression Analysis (LTEA) Assay for ABC Transporter (ABCG2) using HepaRG (AID 2283465). In a few lines:
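Differentiated HepaRG cells in serum-free induction medium were exposed for 48 h, in duplicate, to eight half-log concentrations up to 100 uM in 0.5% DMSO. ABCG2 mRNA was measured by TaqMan qRT-PCR, normalized to ACTB, GAPDH and POLR2A, and fitted bidirectionally versus DMSO.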

Read-out in test [9]: ATP-citrate lyase (ACLY), ACLY (gene 47)
As to the kind of experiment: LTEA_HepaRG_ACLY: Life Technologies and Expression Analysis (LTEA) Assay for ATP-citrate lyase (ACLY) using HepaRG (AID 2283466). In a few lines: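 Differentiated human HepaRG cells in serum-free induction medium exposed 48 h, in duplicate, to eight half-log concentrations from 100 uM top in 0.5% DMSO; ACLY mRNA measured by qRT-PCR, normalized to ACTB, GAPDH, POLR2A, fitted bidirectionally versus DMSO.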

Read-out in test [10]: Peroxisomal acyl-coenzyme A oxidase 1 (ACOX1) gene, ACOX1 (gene 51)
Description: LTEA_HepaRG_ACOX1: Life Technologies and Expression Analysis (LTEA) Assay for Peroxisomal acyl-coenzyme A oxidase 1 (ACOX1) gene using HepaRG (AID 2283467). In a few lines:
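Differentiated human HepaRG cells were exposed in duplicate for 48 h in serum-free induction medium to eight half-log concentrations up to 100 uM in 0.5% DMSO. ACOX1 mRNA was then quantified by TaqMan qRT-PCR, normalized to ACTB, GAPDH and POLR2A.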

Read-out in test [11]: Alkaline Phosphatase, Placental (ALPP) gene, ALPP (gene 250)
As to the kind of experiment: LTEA_HepaRG_ALPP: Life Technologies and Expression Analysis (LTEA) Assay for Alkaline Phosphatase, Placental (ALPP) gene using HepaRG (AID 2283468). The procedure, abridged:
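Using human liver HepaRG cells, chemicals are tested in duplicate over 48 h at half-log concentrations topping at 100 uM; phenobarbital 1 mM serves as induction control. ALPP mRNA change by qRT-PCR, bidirectional fit against vehicle.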

Read-out in test [12]: Bcl-2 (BAD) gene, BAD (gene 572)
As to the kind of experiment: LTEA_HepaRG_BAD: Life Technologies and Expression Analysis (LTEA) Assay for Bcl-2 (BAD) gene using HepaRG (AID 2283469). In a few lines:
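Differentiated human HepaRG cells in serum-free induction medium were exposed in duplicate for 48 h to eight concentrations (top 100 uM, half-log steps, 0.5% DMSO). BAD mRNA was quantified by qRT-PCR normalised to ACTB, GAPDH and POLR2A, with bidirectional fitting versus DMSO.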

Read-out in test [13]: Bcl-2 (BAX) gene, BAX (gene 581)
As to the kind of experiment: LTEA_HepaRG_BAX: Life Technologies and Expression Analysis (LTEA) Assay for Bcl-2 (BAX) gene using HepaRG (AID 2283470). In a few lines:
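Differentiated HepaRG cells exposed 48 h in serum-free induction medium, eight half-log concentrations from 100 uM, in duplicate, 0.5% DMSO vehicle. BAX mRNA by TaqMan qRT-PCR, normalised to ACTB, GAPDH and POLR2A.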

Read-out in test [14]: adenosine kinase (ADK) gene, ADK (gene 132)
Description: LTEA_HepaRG_ADK: Life Technologies and Expression Analysis (LTEA) Assay for adenosine kinase (ADK) gene using HepaRG (AID 2283471). In a few lines: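 Following 48 h exposure of HepaRG cells in 0.5% DMSO (top concentration 100 uM, duplicate wells), ADK mRNA induction or suppression was measured by qRT-PCR, normalised to ACTB/GAPDH/POLR2A, and fitted bidirectionally relative to vehicle.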

Read-out in test [15]: Alpha-fetoprotein (AFP) gene, AFP (gene 174)
As to the kind of experiment: LTEA_HepaRG_AFP: Life Technologies and Expression Analysis (LTEA) Assay for Alpha-fetoprotein (AFP) gene using HepaRG (AID 2283472). In a few lines: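 Differentiated human HepaRG cells exposed 48 h in serum-free induction medium, 8-point half-log series from 100 uM in 0.5% DMSO, duplicate. AFP mRNA by qRT-PCR, normalized to ACTB, GAPDH, POLR2A; bidirectional fit vs DMSO.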

Read-out in a further test: BCL2L11 (gene 10018)
As to the kind of experiment: LTEA_HepaRG_BCL2L11: Life Technologies and Expression Analysis (LTEA) Assay for Bcl-2 (BCL2L11) gene using HepaRG (AID 2283473). The procedure, abridged:
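Human hepatic HepaRG cultures are treated 48 h with test chemicals (maximum 100 uM, 0.5% DMSO vehicle). Expression of BCL2L11 is measured by qRT-PCR against ACTB, GAPDH and POLR2A, with activity in either direction scored relative to vehicle.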

Read-out in test [16]: Apolipoprotein A-V (APOA5) gene, APOA5 (gene 116519)
Description: LTEA_HepaRG_APOA5: Life Technologies and Expression Analysis (LTEA) Assay for Apolipoprotein A-V (APOA5) gene using HepaRG (AID 2283474). The procedure, abridged:
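Concentration-response of APOA5 expression in HepaRG: eight half-log doses to 100 uM, 48 h, qRT-PCR normalized to ACTB/GAPDH/POLR2A, bidirectional fitting with 0.5% DMSO as baseline.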

Read-out in test [17]: ABC Transporter (ABCC3), ABCC3 (gene 8714)
Description: LTEA_HepaRG_ABCC3: Life Technologies and Expression Analysis (LTEA) Assay for ABC Transporter (ABCC3) using HepaRG (AID 2283462). The procedure, abridged:
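Transcriptional change of ABCC3 in HepaRG after 48 h treatment, determined by qRT-PCR normalized to endogenous controls. Concentrations spanned eight half-log steps to 100 uM in 0.5% DMSO.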

Chain of Broad substrate specificity ATP-binding cassette transporter ABCG2 (Homo sapiens) (Q9UNQ0 whole entry, looked up): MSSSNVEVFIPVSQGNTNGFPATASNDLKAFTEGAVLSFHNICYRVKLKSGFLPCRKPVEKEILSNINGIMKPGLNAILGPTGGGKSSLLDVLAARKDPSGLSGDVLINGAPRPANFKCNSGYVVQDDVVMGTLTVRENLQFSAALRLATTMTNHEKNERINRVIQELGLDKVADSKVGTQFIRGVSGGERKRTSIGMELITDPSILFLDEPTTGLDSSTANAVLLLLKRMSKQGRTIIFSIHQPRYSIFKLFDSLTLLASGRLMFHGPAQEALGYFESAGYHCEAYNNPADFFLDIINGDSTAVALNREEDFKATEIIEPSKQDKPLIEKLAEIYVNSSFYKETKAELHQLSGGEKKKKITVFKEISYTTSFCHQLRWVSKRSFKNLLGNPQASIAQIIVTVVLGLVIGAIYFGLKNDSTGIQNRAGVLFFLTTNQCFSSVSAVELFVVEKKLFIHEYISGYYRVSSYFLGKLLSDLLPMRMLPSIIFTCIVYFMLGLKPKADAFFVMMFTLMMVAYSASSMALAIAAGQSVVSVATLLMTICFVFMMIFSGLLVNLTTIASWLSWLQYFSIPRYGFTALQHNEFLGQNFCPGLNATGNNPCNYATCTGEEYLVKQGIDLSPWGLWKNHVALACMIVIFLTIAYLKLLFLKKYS

As to `CC(C)(O)C(=O)Nc1ccc([N+](=O)[O-])c(C(F)(F)F)c1`, the outcome in test [1], in test [3], in test [4], in [5], in [6] and in [7] was inactive. The compound was classed as inactive in test [8], in test [9], in test [10], in test [13], in test [14] and in test [15]. The AC50 in test [2] is 0.0468 µM (active); in test [11] it was 0.0354 µM (active); in test [12] it was 0.0265 µM (active); in the test with BCL2L11 (gene 10018), 0.0415 µM (active); in [16] it was 0.0349 µM (active).
As for `CCCCCCCCCC[N+](C)(C)CCCCCCCCCC`, the concentration at half-maximal activity (AC50) in test [1] was 76.5 µM (active); in test [5], 78.8 µM (active); in [17], 79.8 µM (active); in [6], 15.8 µM (active); in [7], 94.2 µM (active); in [8], 72.8 µM (active). The concentration at half-maximal activity (AC50) in test [10] was 76.4 µM (active); in [11], 90.5 µM (active); in test [13] it was 60.3 µM (active). Moreover, the compound was called inactive in test [2], in test [3], in test [4], in test [9], in test [12] and in test [15]. Besides, the compound was called inactive (with BCL2L11 (gene 10018); in test [16]).
In the case of `N#Cc1ccc(N(CC(N)=O)CC(F)(F)F)cc1C(F)(F)F`, the call in test [1], in test [2], in test [3], in [5], in test [17] and in test [7] was inactive. The compound was classed as inactive in [8], in test [9], in [10], in [11], in test [12] and in [13]. Moreover, the compound was called inactive (in test [14]; with BCL2L11 (gene 10018); in [16]). In addition, the concentration at half-maximal activity (AC50) in test [4] was 9.92 µM (active); in [6], 0.353 µM (active).

In general, AC50 refers to the midpoint of the concentration-response curve, whichever way the signal moves.
